The values below come from PubChem BioAssay (Tox21).

Experiment [1] is described as follows: qHTS assay to identify small molecule agonists of the estrogen related receptor signaling pathway with the pleiotropic PPARgamma coactivator (PGC) (AID 1224823). The procedure, abridged: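 PGC/ERR reporter cells seeded 6 h, then exposed to compounds (23 nL in DMSO) for 18 h at 37 C. One-Glo luciferase luminescence read after 30 min at room temperature.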
Experiment [2] has as its target Luciferin 4-monooxygenase (Photinus pyralis) (UniProt P08659). The experiment in a line: qHTS assay to identify small molecule inhibitors of firefly luciferase (AID 1224835). Further: nearly all actives have a fitted effect of over 25% in size. Further: potency means the concentration at half of the fitted maximal effect. The method, boiled down: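 Inhibition of purified Photinus luciferase is measured by luminescence. Substrate levels (D-luciferin, ATP) sit at their KM values. Each compound is tested in a concentration series.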

The nature of experiment [3]: qHTS assay to identify small molecule agonists of the constitutive androstane receptor (CAR) signaling pathway - cell viability counter screen (AID 1224836). Further: nearly all actives have a fitted effect of over 45% in size. The method, boiled down: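 Using CellTiter-Fluor, viability of HepG2 cells harbouring hCAR and CYP2B6-2.2kb was measured following 23 h incubation with a 15-concentration compound series plus PK11195 (0.75 uM final).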

A short description of experiment [4]: qHTS assay to identify small molecule antagonists of the constitutive androstane receptor (CAR) signaling pathway - cell viability counter screen (AID 1224837). Further: nearly all actives have a fitted effect of over 45% in size. The method, boiled down: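 Multiplexed cytotoxicity read-out for the CAR antagonist screen: double-stable HepG2-CYP2B6-hCAR cells co-treated with 50 nM CITCO (final) and compound over 15 concentrations, incubated 23 hr, then assessed by CellTiter-Fluor fluorescence.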

Experiment [5] has as its target Nuclear receptor subfamily 1 group I member 3 (Homo sapiens) (UniProt Q14994). Put plainly: qHTS assay to identify small molecule antagonists of the constitutive androstane receptor (CAR) signaling pathway (AID 1224838). Further: nearly all actives have a fitted effect of over 40% in size. The method, boiled down: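 Compounds were titrated across 15 concentrations onto HepG2 cells double-stably expressing hCAR and a CYP2B6-2.2kb reporter, together with 50 nM CITCO (final). After 24 h at 37 C, luciferase activity was measured by luminescence.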

Experiment [6] shares this target. The experiment in a line: qHTS assay to identify small molecule agonists of the constitutive androstane receptor (CAR) signaling pathway (AID 1224839). Further: nearly all actives have a fitted effect of over 15% in size. Further: potency means the concentration at half of the fitted maximal effect. The procedure, abridged: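 Double-stable HepG2 cells (hCAR, CYP2B6-2.2kb) seeded 4 h before compound addition. Exposure 24 h with 0.75 uM PK11195 final. Luciferase detected by ONE-Glo.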
The nature of experiment [7]: qHTS assay to identify small molecule antagonists of the estrogen related receptor signaling pathway with the pleiotropic PPARgamma coactivator (PGC) from Tox21 10K library - cell viability counter screen (AID 1224840; active means well fitted cell-killing curve with a large enough effect in the repeat runs, not every such curve was filed as active; further: nearly all actives have a fitted effect of over 40% in size). The procedure, abridged: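 Step one, plate 2,000 PGC/ERR cells per well; step two, incubate 6 h at 37 C/5% CO2; step three, pin-transfer compounds; step four, incubate 17.5 h; step five, add CellTiter-Fluor and read fluorescence after 30 min.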

Experiment [8] can be described thus: qHTS assay to identify small molecule antagonists of the estrogen related receptor signaling pathway with the pleiotropic PPARgamma coactivator (PGC) from Tox21 10K library (AID 1224841; call rule not given here; further: actives are mostly falling curves and most rising ones were filed inactive; nearly all actives have a fitted effect of over 50% in size). The method, boiled down:
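Antagonism in this quantitative HTS is taken from loss of luciferase signal in PGC/ERR cells. Cells (2,000/well) are treated with compounds in DMSO after a 6 h settling period and read by One-Glo luminescence after 18 h.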

The target in experiment [9] is Thyrotropin receptor (Homo sapiens) (UniProt P16473). The experiment in a line: qHTS assay to identify small molecule agonists of the thyroid stimulating hormone receptor (TSHR) signaling pathway (AID 1224843; calls by dose curve; further: nearly all actives have a fitted effect of over 45% in size; further: potency means the concentration at half of the fitted maximal effect). The procedure, abridged: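 Screening of the Tox21 10K collection used HEK293 cells engineered with TSHR at 800 cells per well. After a 30-min room-temperature compound exposure, HTRF cAMP reagents were added and fluorescence recorded 1 h later.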

Experiment [10] in a line: qHTS assay to identify small molecule agonists of the hypoxia (HIF-1) signaling pathway - cell viability counter screen (AID 1224844; calls by dose curve; further: nearly all actives have a fitted effect of over 50% in size; further: potency means the concentration at half of the fitted maximal effect). The procedure, abridged: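 Tox21 10K compounds were added to HRE-bla ME-180 cells (0.5% dialyzed FBS) and incubated 17 hrs at 37C; ATP-based CellTiter-Glo luminescence then reported cell viability in the same wells.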
Experiment [11] can be described thus: qHTS assay to identify small molecule agonists of the hypoxia (HIF-1) signaling pathway (AID 1224846; active means well fitted activation curve with a large enough effect in the signal ratio in the repeat runs, not every such curve was filed as active; the % refers to the signal ratio). The method, boiled down: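 Steps: seed ME-180 HRE-bla cells (2,000/well, 0.5% dialyzed FBS); incubate 5 hrs at 37C; pin-transfer compounds or DMSO; incubate 17 hrs; add LiveBLAzer B/G substrate CCF4-AM; measure reporter activation by FRET.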
A short description of experiment [12]: qHTS assay to identify small molecule agonists of H2AX - cell viability counter screen (AID 1224847; calls by dose curve; further: top concentration of the series differs between compounds; nearly all actives have a fitted effect of over 30% in size). The method, boiled down:
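Quantitative HTS viability measurement: CHO-K1 wild-type cells in serum (10% FBS) medium, short 3 hr drug exposure at 37C with 0.76% DMSO, CellTiter-Glo luminescent detection.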

A short description of experiment [13]: qHTS assay to identify small molecule antagonists of the estrogen related receptor (ERR) signaling pathway from Tox21 library (AID 1224848). Further: nearly all actives have a fitted effect of over 50% in size. Further: potency means the concentration at half of the fitted maximal effect. The method, boiled down:
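Antagonist-mode screen of the Tox21 10K library in an NTP-provided ERR reporter cell line; 18 h compound exposure at 37 C, luminescence measured with ONE-Glo.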

Experiment [14] in a line: qHTS assay to identify small molecule agonists of the estrogen related receptor (ERR) signaling pathway from Tox21 library (AID 1224849; calls by dose curve; further: nearly all actives have a fitted effect of over 15% in size). The note with it: ERR reporter cell line, ONE-Glo luciferase, 18 h; at 92.4 µM (top of the series) unless noted. The procedure, abridged: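 Agonist signal is luciferase luminescence from an ERR reporter cell line treated 18 h at 37 C with DMSO-dissolved compounds, read 30 min after ONE-Glo addition at room temperature.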

Experiment [15] in a line: qHTS RealTime-Glo MT Cell Viability Assay in HepG2 cells - 24 hour (AID 1224867). Further: nearly all actives have a fitted effect of over 50% in size. Further: potency means the concentration at half of the fitted maximal effect. The method, boiled down: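 HepG2 cells (600/well) were dispensed with RealTime-Glo reagents, incubated 5 h at 37 °C, then treated with compounds in DMSO for up to 40 h. Nonlytic NanoLuc luminescence reflecting viable cells was read at each stated time point.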
Experiment [16] in a line: qHTS RealTime-Glo MT Cell Viability Assay in HEK293 cells - 32 hour (AID 1224868). The method, boiled down: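 HEK293 cells seeded with NanoLuc/prosubstrate reagent, rested 5 h at 37 C, then dosed and kept at 37 C up to 40 h. Nonlytic real-time luminescence from viable cells read at 0, 8, 16, 24, 32 and 40 h.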
Experiment [17] in a line: qHTS assay to identify small molecule agonists of the estrogen related receptor signaling pathway with the pleiotropic PPARgamma coactivator (PGC) from Tox21 10K library (AID 1224842). Further: nearly all actives have a fitted effect of over 15% in size. The method, boiled down: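 Luminescence from One-Glo (30 min, room temperature) measured after PGC/ERR cells had 18 h at 37 C with pinned compound (23 nL in DMSO). Cells had been seeded at 2,000 per well and pre-incubated 6 h.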

Experiment [18] is described as follows: qHTS assay to identify small molecule agonists of H2AX (AID 1224845; active means well fitted activation curve with a large enough effect in the signal ratio in the repeat runs, not every such curve was filed as active; the % refers to the signal ratio). The method, boiled down: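 Phospho-H2AX Ser139 measured by HTRF (ex 320 nm; em 665 and 620 nm) after 24 hr antibody incubation. Compounds, 15 concentrations, 0.76% DMSO, were applied to CHO-K1 cells for 3hr at 37C before lysis.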
The nature of experiment [19]: A CellTox Green Cytotoxicity Assay to monitor cytotoxicity in HEK293 cells - 0 hour (AID 1224869). Further: nearly all actives have a fitted effect of over 50% in size. The procedure, abridged:
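Cytotoxicity was tracked continuously in HEK293 cells by a DNA-binding dye excluded from viable cells. Compounds were transferred in DMSO 5 h after seeding; fluorescence was recorded at intervals up to 40 h.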

The nature of experiment [20]: qHTS assay to identify small molecule antagonists of the estrogen related receptor (ERR) signaling pathway from Tox21 library - cell viability counter screen (AID 1224834). Further: nearly all actives have a fitted effect of over 30% in size. The procedure, abridged: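 Cytotoxicity of test substances is gauged in the same ERR cells used for the antagonist screen, after 17.5 h of compound treatment at 37 C, by CellTiter-Fluor fluorescence measured after 30 min.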

Values without a mark were called inactive. Results filed as inconclusive are left out. Active and inactive are the calls of the source. Unless noted, the call rests on the fitted dose curve; in most records, active means well fitted curve in the direction sought with a large enough effect in the repeat runs; inconclusive means weak or mixed curves; inactive means no such curve, though single readings can be large; an effect the other way counts as inactive or inconclusive.
On the % scale 0 is the no-effect control and ±100 the full control effect.

Luciferin 4-monooxygenase (Photinus pyralis), sequence (P08659 whole entry, looked up): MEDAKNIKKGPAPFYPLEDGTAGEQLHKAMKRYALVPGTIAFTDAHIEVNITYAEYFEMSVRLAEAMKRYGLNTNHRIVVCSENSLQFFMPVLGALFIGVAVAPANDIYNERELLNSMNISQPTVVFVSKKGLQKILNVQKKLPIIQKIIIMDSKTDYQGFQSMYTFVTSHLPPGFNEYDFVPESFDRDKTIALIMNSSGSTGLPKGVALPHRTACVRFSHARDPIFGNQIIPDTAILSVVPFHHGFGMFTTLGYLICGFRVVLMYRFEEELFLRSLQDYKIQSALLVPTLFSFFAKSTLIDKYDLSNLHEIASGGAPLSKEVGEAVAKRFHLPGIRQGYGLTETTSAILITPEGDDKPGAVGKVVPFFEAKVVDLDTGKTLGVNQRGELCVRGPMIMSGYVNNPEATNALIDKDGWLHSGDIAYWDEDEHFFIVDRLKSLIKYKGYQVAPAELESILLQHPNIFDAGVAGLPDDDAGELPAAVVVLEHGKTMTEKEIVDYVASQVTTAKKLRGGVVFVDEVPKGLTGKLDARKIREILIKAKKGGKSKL
Thyrotropin receptor (Homo sapiens), sequence (P16473 whole entry, looked up): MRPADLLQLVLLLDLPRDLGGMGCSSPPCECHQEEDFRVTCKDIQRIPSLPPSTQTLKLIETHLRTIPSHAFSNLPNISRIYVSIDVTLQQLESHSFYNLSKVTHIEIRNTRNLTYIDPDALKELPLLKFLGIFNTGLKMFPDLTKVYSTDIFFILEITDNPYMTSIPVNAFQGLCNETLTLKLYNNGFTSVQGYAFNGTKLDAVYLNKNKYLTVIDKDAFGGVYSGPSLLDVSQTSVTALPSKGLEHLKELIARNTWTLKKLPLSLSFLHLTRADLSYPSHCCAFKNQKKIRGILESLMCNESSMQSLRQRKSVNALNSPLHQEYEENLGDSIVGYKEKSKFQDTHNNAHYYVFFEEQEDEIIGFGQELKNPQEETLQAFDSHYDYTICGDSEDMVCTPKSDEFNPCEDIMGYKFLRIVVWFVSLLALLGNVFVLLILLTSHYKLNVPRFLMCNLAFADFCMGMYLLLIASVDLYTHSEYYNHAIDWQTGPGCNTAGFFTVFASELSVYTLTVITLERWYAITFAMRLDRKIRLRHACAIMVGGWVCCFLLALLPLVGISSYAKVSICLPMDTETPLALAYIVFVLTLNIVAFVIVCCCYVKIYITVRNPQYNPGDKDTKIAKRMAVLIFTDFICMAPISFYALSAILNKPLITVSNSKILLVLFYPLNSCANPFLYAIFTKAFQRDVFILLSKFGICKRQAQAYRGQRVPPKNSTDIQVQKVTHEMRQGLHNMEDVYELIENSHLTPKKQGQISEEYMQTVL
Nuclear receptor subfamily 1 group I member 3 (Homo sapiens), sequence (Q14994 whole entry, looked up): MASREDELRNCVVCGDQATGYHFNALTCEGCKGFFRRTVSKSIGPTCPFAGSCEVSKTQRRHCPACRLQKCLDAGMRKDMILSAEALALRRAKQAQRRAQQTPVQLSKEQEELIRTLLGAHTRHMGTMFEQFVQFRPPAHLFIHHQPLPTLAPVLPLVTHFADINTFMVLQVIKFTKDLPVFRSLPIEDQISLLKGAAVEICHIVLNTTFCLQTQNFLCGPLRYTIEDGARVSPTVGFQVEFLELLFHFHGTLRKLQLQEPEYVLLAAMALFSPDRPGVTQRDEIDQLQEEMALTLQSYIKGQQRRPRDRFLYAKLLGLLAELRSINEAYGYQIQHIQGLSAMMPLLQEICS

As for `c1cc2ccc3cccc4ccc(c1)c2c34`, the call in experiment [1] and in experiment [11] was inactive. For the same compound, the Potency entry in experiment [2], in experiment [3], in experiment [4], in experiment [5], in experiment [7] and in experiment [8] was “inactive” in each case. Besides, the Potency result in [10], in [12], in experiment [15] and in [16] was “inactive” throughout. In addition, the Potency was 36 µM (active) in [6], 7.19 µM (active) in [9] and 50.9 µM (active) in experiment [13]. Also, the activity change, positive = activation in experiment [14] is -47.4%.
Take `O=S(=O)(O)C(F)(F)C(F)(F)C(F)(F)C(F)(F)F`: the outcome in experiment [1] and in experiment [11] was inactive. In addition, the Potency entry in [2], in [3], in experiment [4], in experiment [7], in experiment [17] and in experiment [10] was “inactive” throughout. Further, the Potency entry in [18], in experiment [15] and in experiment [19] was “inactive” throughout. Moreover, the Potency in experiment [6] is 32.5 µM (active).
As to `CCBr`, the Potency result in experiment [20], in [2], in [3], in experiment [4], in [5] and in experiment [6] was “inactive” throughout. The Potency entry in [7], in experiment [8], in experiment [17], in [9], in experiment [10] and in experiment [18] was “inactive” in each case. Moreover, the Potency entry in experiment [12], in [13], in [15], in experiment [16] and in experiment [19] was “inactive” each time. The result in experiment [11] was inactive. Further, the activity change, positive = activation in [14] was 6.77%.
In the case of `ClC=C(Cl)Cl`, the Potency entry in experiment [20], in experiment [2], in experiment [3], in experiment [4], in experiment [5] and in experiment [6] was “inactive” in each case. Further, the Potency entry in [7], in experiment [8], in [17], in experiment [9], in experiment [18] and in experiment [12] was “inactive” each time. The Potency entry in experiment [13], in [15], in experiment [16] and in [19] was “inactive” in each case. Further, the compound was called inactive in experiment [11]. Moreover, in experiment [14], the activity change, positive = activation is -0.0629%.
Regarding `CC(C)=CCOc1c2occc2cc2ccc(=O)oc12`, the outcome in [1] and in experiment [11] was inactive. The Potency result in experiment [20], in experiment [2], in experiment [3], in experiment [4], in [5] and in experiment [7] was “inactive” throughout. Also, the Potency result in [8], in experiment [17], in [9], in [18], in experiment [12] and in experiment [13] was “inactive” each time. The Potency result in experiment [16] and in [19] was “inactive” throughout. Also, the Potency in experiment [6] was 10.6 µM (active). Moreover, the activity change, positive = activation in [14] is -9.71% [at 42.5 µM].
`c1ccc(C2CC2)c(OCC2=NCCN2)c1`: the compound was called inactive in experiment [1] and in [11]. In addition, the Potency result in [20], in experiment [2], in [4], in experiment [7], in experiment [8] and in experiment [17] was “inactive” in each case. For the same compound, the Potency result in experiment [10], in experiment [18], in experiment [12], in experiment [13], in [15] and in [16] was “inactive” in each case. In experiment [19], the Potency entry was “inactive”. In addition, the activity change, positive = activation in experiment [14] was 4.99% [at 42.5 µM].
For the compound `NC(=O)CI`, the outcome in experiment [1] was inactive. The Potency entry in experiment [20], in experiment [3], in experiment [4], in experiment [6], in [7] and in experiment [8] was “inactive” each time. Moreover, the Potency entry in [17], in [9], in experiment [18], in experiment [13] and in experiment [19] was “inactive” in each case. Besides, the Potency in experiment [2] is 80.4 µM (active); in experiment [10], 35 µM (active); in experiment [15] it was 13.9 µM (active). Moreover, the activity change, positive = activation in experiment [14] is -20%.
